# An excerpt weighted towards active compounds, which were near 9% of everything screened.
# BAZ2B block: blocks human BAZ2B; Q9UIF8; AlphaScreen BAZ2B-H3K14Ac peptide displacement; Potency, µM (titrated, usually from 114 µM), without a hit: top-dose activity change, negative = inhibition, actives largely listed as inhibitors; 360,000 compounds, 4.4% hits; AID 504333; further: on the % scale 0 is the no-effect control and ±100 the full control effect; nearly all actives have a fitted effect of over 60% in size
#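 Inhibition is scored as reduced AlphaScreen emission. The BAZ2B/b-H3(5-23)K14Ac complex (50 nM each) in PBS pH 7.4, 0.01% Tween-20 meets compound (up to 110 uM) for 30 min at RT before bead addition.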
# JMJD2A Tudor: JMJD2A Tudor domain (human) inhibition | O75164 | AlphaScreen JMJD2A-Tudor / H3K4me3 peptide binding | Potency, µM (series often up to 114 µM), inactives show at the top dose activity change, negative = inhibition, hits mostly inhibitors | 390,000 compounds, 4.4% hits; further: on the % scale 0 is the no-effect control and ±100 the full control effect; nearly all actives have a fitted effect of over 50% in size
# PLK1 PBD inh: inhibitors of human PLK1 polo-box domain binding | AID 720504 | 360,000 compounds, 2.8% hits | Plk1 PBD binding of FITC phosphopeptide, fluorescence polarization | Potency, µM, for the others: max response, negative = inhibition, actives largely listed as inhibitors; further: series mostly up to about 57 µM; on the % scale 0 is the no-effect control and ±100 the full control effect; nearly all actives have a fitted effect of over 65% in size
# G9a inh: inhibitors of human histone lysine methyltransferase G9a; Potency, µM (series often up to 102 µM), for the others: top-dose activity, negative = inhibition, most hits filed as inhibitors; 350,000 compounds, 8.8% hits; G9a H3K9 monomethylation, AlphaScreen, 2 h; Q96KQ7; further: on the % scale 0 is the no-effect control and ±100 the full control effect; nearly all actives have a fitted effect of over 75% in size
# Target sequence (Q96KQ7 913-1193 limits assumed): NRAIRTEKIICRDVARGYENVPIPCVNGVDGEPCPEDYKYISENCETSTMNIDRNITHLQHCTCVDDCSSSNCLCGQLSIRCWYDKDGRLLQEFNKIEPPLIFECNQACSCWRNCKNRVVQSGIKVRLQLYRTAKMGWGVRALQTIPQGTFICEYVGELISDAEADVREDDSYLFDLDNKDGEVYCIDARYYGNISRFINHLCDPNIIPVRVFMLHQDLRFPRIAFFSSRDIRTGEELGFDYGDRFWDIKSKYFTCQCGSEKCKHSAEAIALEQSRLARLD
#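 Chemiluminescent proximity detection of H3K9 monomethylation, read after 10 min bead incubation in the dark. Reaction: 20 nM G9a, 500 nM biotin-H3K9 peptide, 20 uM SAM cofactor, 2 h, room temperature, following 15 min enzyme-compound preincubation.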
# 12-LOX inh: ALOX12 (human) lipoxygenase inhibition; P18054; purified 12hLO, xylenol orange hydroperoxide absorbance; Potency, µM (doses to about 108 µM), for inactives: at the highest dose activity change, negative = inhibition, hits mostly inhibitors; 580,000 compounds, 1.1% hits; further: on the % scale 0 is the no-effect control and ±100 the full control effect
#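 Hydroperoxide product was detected by ferrous iron/xylenol orange as the 573 to 405 nm absorbance ratio. Arachidonic acid at 40 uM (final) was turned over for 30 min at room temperature by 150 nM human 12hLO, pH 7.0 Hepes buffer, after 15 min compound preincubation.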
# HP1b chromo inh: HP1-beta chromodomain-methylated histone interaction inhibition; AlphaScreen HP1-beta / biotin-H3K9me3 peptide binding; AID 540317; 390,000 compounds, 0.56% hits; Potency, µM (highest dose often 114 µM), without a hit: at the top dose activity change, negative = inhibition, actives largely listed as inhibitors; further: nearly all actives have a fitted effect of over 70% in size
# Target sequence (P83916 whole entry, looked up): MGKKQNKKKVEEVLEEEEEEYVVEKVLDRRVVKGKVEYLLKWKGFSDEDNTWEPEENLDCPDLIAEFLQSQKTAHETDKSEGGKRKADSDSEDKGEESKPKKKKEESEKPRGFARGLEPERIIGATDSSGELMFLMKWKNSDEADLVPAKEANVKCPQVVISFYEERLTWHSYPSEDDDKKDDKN
#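 Compound inhibition of the preformed complex between 50 nM HP1-beta and 50 nM biotinylated H3K9me3 peptide was read by AlphaScreen. Buffer was PBS pH 7.4 with 0.01% Tween-20. Incubations ran 30 min at room temperature, with 10 ug/mL donor/acceptor beads.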
# Starred values were filed as active, the others as inactive; ? = inconclusive; nt = not tested or not shown; [ ] = another dose, or the depositor's remark. The call rests on the fitted dose curve; in most records, active means well fitted curve in the direction sought with a large enough effect; inconclusive means small, poorly fitted or top-dose-only effect, or another doubt; inactive means no such curve, though single readings can be large; an effect the other way counts as inactive or inconclusive. Potency means the concentration at half of the fitted maximal effect.
SMILES,BAZ2B block,JMJD2A Tudor,PLK1 PBD inh,G9a inh,12-LOX inh,HP1b chromo inh
COc1ccc(OC)c(S(=O)(=O)n2nnc3ccccc32)c1,?,-10%,-13%,-29%[59 µM],8%,37%
O=C(CCSc1ccccc1)Nc1ccc(S(=O)(=O)N2CCOCC2)cc1,56µM*,-24%,-13%,-46%,-23%,49%
O=C(O)CCN1C(=O)/C(=C2\C(=O)N(Cc3ccc(F)cc3)c3ccccc32)SC1=S,2.5µM*,25µM*,19µM*,16µM*,?,28µM*
COc1ccc(-c2nnc(NC(=O)C3CCCN3S(=O)(=O)c3cccs3)o2)cc1 (configuration not stated),50µM*,?,-1%,-1%,-10%,24%
CCOC(=O)CNC(=O)CSc1nnc(Cn2c(=O)sc3ccccc32)n1-c1ccccc1C,-1%,-7%,-6%,-6%[59 µM],-1%,21%
Cc1c(C(=O)NNC(=O)c2csc(N3CCOCC3)n2)oc2ccc(Br)cc12,nt,nt,-8%,nt,40µM*,nt
COc1ccc(-c2cc(C(=O)Nc3sc4c(c3C(N)=O)CCC(C)C4)no2)cc1 (configuration not stated),0%,1%,nt,-1%[59 µM],-1%,48%
COc1ccc(NS(=O)(=O)c2ccc(-c3coc(C)n3)cc2)cc1OC,?,-31%,-5%,nt,-5%,20%
CC(=O)Nc1ccc(NC(=O)C2CCN(S(=O)(=O)c3ccc4c(c3)OCCO4)CC2)cc1,13%,-5%,-3%,18µM*,-4%,28%
Cc1ccc2c(c1)C(=O)OC(C(=O)Nc1ncc(Cc3ccccc3Cl)s1)C2 (configuration not stated),-5%,-4%,nt,0%[59 µM],-6%,19%
CCCCn1c(=O)n(CC(O)COc2ccc3ccccc3c2)c(=O)c2c1ncn2C1CCCC1 (configuration not stated),nt,nt,nt,nt,0%,nt
O=[N+]([O-])c1cc2c(c(CSc3nnc(Nc4ccccc4)s3)c1)OCOC2,-4%,17%,-5%,3.5µM*,-4%,25%
COCC(=O)Nc1nc2c(s1)C(=O)CC(C)(C)C2,nt,nt,nt,nt,-33%,nt
Cc1cc(/C=N/NC(N)=S)c(O)c(/C=N/NC(N)=S)c1,3.2µM*,13µM*,?,2%,?,31%
CN(Cc1cccnc1)Cc1c(C(=O)N2CCc3ccccc3C2)nc2ccc(Cl)cn12,-23%,-21%,-9%,50µM*,-5%,30%
COC(=O)C[C@H]1C=C[C@@H](NC(=O)Nc2cccc(OC)c2)[C@@H](CO)O1,nt,nt,-10%,nt,-15%,nt
Cc1cccc(NC(=S)/N=C(\N)Nc2nc(C)c3cc(C)ccc3n2)c1,1%,-27%,-7%,7%,40µM*,23%
Cc1ccc(CSCCC(=O)NCCc2ccc(Cl)cc2)cc1,-3%,9%,-10%,27%[59 µM],11%,18%
COc1ccc(CCNC(=O)CCc2ccc(OC)cc2)cc1,-1%,-18%,-4%,29%,nt,48%
Cc1cc(C)c2nc(N3CCC(C(=O)NCc4ccccn4)CC3)sc2c1,nt,-12%,-13%,-11%,-21%,22%
COc1cccc(C(=O)NCc2ccccc2)c1,nt,nt,nt,nt,14%,nt
CNc1oc(-c2ccc(F)cc2)nc1S(=O)(=O)c1ccccc1,7%,-5%,2%,45µM*,-26%,54%
C=CCn1c(OCc2ccccc2)n[nH]c1=S,-17%,3.2µM*,-28%,8.9µM*,0%,?
COc1cccc(-n2c(C)n[nH]c2=O)c1,7%,9%,-4%,63%[59 µM],47%,33%
CCOc1ccc(C2C(C(=O)Nc3ccccc3)=C(C)Nc3nc(SCc4cc(C)ccc4C)nn32)cc1 (configuration not stated),0%,-17%,nt,6%[59 µM],-20%,16%
SMILES,BAZ2B block,JMJD2A Tudor,PLK1 PBD inh,G9a inh,12-LOX inh,HP1b chromo inh
Cc1ccc(CNC(=O)CN2NS(=O)(=O)c3ccccc3C2=O)cc1,nt,nt,-5%,nt,20µM*,nt
COc1cccc(N=Nc2ccc3cccnc3c2O)c1,13µM*,14µM*,-19%,7.1µM*,?,?
CC(=O)c1cccc(OCc2coc(-c3cccc(F)c3)n2)c1,nt,nt,nt,nt,-21%,nt
COc1cccc(N2C(=O)CC(N3CCN(CCN=CC4=C(O)CC(C)(C)CC4=O)CC3)C2=O)c1 (configuration not stated),-4%,-14%,-5%,-6%,19%,35%
COC(=O)C1=C(C)N=C2SC(C#N)=C(N)N2C1c1cccc(OC)c1 (configuration not stated),-2%,-14%,1%,10%[2.33 µM],0%,27%
Cc1cc(C(=O)C(C)Sc2cccc[n+]2[O-])c(C)n1-c1ccc(Cl)cc1 (configuration not stated),-37%,-33%,?,40µM*,-7%,-14%
CN1CCS/C1=C/C=C1/SC(=S)N(Cc2ccccc2)C1=O,10µM*,?,33%,?,4%,13µM*
O=C(CSc1nc2ccccc2n1Cc1ccccc1)N/N=C/c1ccco1,-1%,-6%,-2%,1%[59 µM],0%,15%
Cc1cc2c(cc(C(=O)N3CCC(C(=O)N4CCCC4)CC3)n2Cc2c(F)cccc2Cl)o1,?,56µM*,-2%,50µM*,-7%,-23%
CC1Cc2ccccc2N1C(=O)CNc1cccc(S(=O)(=O)N2CCCC2)c1 (configuration not stated),?,6.3µM*,3.8µM*,50µM*,-25%,-22%
Cc1ccc(CN[C@@H]2CO[C@H](CNS(=O)(=O)c3ccc(C)cc3)[C@H]2O)cc1,nt,nt,nt,nt,28µM*,nt
O=C([C@H]1C[C@H](Oc2cccnc2)CN1C(=O)c1ccc2ccccc2n1)N1CCOCC1,nt,nt,nt,nt,49%,nt
CC1CCc2nn(CC(=O)NCc3ccco3)cc2C1 (configuration not stated),6%,?,30µM*,4%,302%,-21%
Cc1c(Cc2c(C)n(C)n(-c3ccccc3)c2=O)c(=O)n(-c2ccccc2)n1C,4%,19%[57.1 µM],-8%,-5%,17%,46%
C#CCOCCOCCOCCNc1nc(N2CCN(C(=O)C([C@@H](C)CC)n3cc(C(N)Cc4ccc(O)cc4)nn3)CC2)nc(N2CCN(C(=O)[C@H](CCC(=O)O)n3cc(C(N)Cc4ccc(O)cc4)nn3)CC2)n1 (some centres not stated),56µM*,50µM*,-20%,?,nt,31%
O=C(Nc1ccc(F)cc1Cl)c1cc2n(n1)CC(c1ccc3c(c1)OCO3)OC2 (configuration not stated),nt,nt,nt,nt,59%,nt
CCn1c2ccccc2c2cc(CN3CCOc4ccc(C(O)c5cccnc5)cc4C3)ccc21 (configuration not stated),nt,nt,nt,nt,9%,nt
CN1CCN(c2nc3c(c(=O)[nH]c(=O)n3C)n2CCSc2ncccn2)CC1,28%,nt,nt,-2%[59 µM],nt,nt
